Data as given in PubChem BioAssay AID624330 (Southern Research Specialized Biocontainment Screening …, 2012).
The whole screen tested about 340,000 compounds, of which about 2,100 (0.62%) were called active.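 How the source made its calls: active means first-screen hits whose inhibition reached a set limit at any dose in the follow-up dose series; inconclusive means inhibition above the set first-screen limit but never retested; inactive means the rest.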 The list is a sample of the results. Measured potencies and affinities stand elsewhere.

Biological target: Rac GTPase-activating protein 1 (Homo sapiens) (UniProt Q9H0H5)
Assay: blockers of MgcRacGAP-driven Rac1 GTP hydrolysis – biochemical, ADP Hunter fluorescence, primary and confirmatory, confirmation (AID 624330);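 further: fluorescence reports GDP produced by GAP-driven GTP hydrolysis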
Settings: MgcRacGAP-stimulated Rac1 GTP hydrolysis, at 30 µM, stronger effect = higher value, GST-tagged Rac1 F28L mutant substrate

Sequence of Rac GTPase-activating protein 1 (Homo sapiens) (Q9H0H5 whole entry, looked up): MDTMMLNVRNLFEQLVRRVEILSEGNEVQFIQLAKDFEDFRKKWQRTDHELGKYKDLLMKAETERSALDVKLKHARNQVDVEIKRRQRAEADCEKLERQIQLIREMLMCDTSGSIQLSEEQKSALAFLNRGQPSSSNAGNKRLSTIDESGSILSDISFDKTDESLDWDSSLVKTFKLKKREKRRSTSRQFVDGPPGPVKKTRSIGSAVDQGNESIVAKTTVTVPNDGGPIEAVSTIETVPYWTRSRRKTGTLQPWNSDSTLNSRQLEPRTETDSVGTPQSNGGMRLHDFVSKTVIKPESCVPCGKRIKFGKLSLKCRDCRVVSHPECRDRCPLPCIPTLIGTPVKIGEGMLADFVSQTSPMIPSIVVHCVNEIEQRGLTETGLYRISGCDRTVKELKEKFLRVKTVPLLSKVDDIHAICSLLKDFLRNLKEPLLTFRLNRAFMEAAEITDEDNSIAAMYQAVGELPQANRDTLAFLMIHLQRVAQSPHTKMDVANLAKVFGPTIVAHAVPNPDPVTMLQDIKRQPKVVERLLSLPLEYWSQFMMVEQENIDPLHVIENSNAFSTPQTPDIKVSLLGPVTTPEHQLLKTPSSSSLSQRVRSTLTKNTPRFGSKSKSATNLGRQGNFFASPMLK

inhibition, inactive:
Cn1c(=Nc2ccccc2)sc2ccccc21 4.04%
COc1ccc(N=c2sc3ccccc3n2C)cc1 3.05%
CCC(=NOCc1ccccc1)C(=O)NNS(=O)(=O)c1ccc(C)cc1 0.04%
O=C(N/N=C/c1cccc(O)c1)c1ccc(-n2cnnn2)cc1 1.77%
COc1cc(C(=O)N/N=C/c2ccc(OC(=O)c3ccccc3)c(OC)c2)ccc1O 25.2%
COc1cc(/C=N/Nc2ccccc2C(F)(F)F)ccc1O 20.2%
COc1ccc(/C=N/NC(=O)c2ccc(-c3ccccc3)cc2)cc1O 25.4%
O=C(N/N=C/c1ccc(F)cc1)c1ccc(-n2cnnn2)cc1 -4.33%
COc1cc(C=NNc2nc3c([nH]2)c(=O)n(C)c(=O)n3C)ccc1O 12.7%
COc1cc(C(=O)N/N=C/c2cn(Cc3cccc(F)c3)c3ccccc23)ccc1O 28.6%
Nc1ccc(C(=O)N/N=C/c2cn(Cc3ccccc3)c3ccccc23)cc1 0.58%
CCn1c(CNC(=O)c2ccco2)nnc1SCC(=O)c1ccccc1 13.1%
CCN(CC)S(=O)(=O)c1cccc(NC(=O)C(=O)c2c(-c3ccccc3)cc3ccccn23)c1 9%
O=C(/C=C/c1ccc(Cl)cc1)N1CCN(Cc2ccccc2)CC1 10.8%
CC(Oc1ccc(Br)cc1)C(=O)Nc1ccc(S(=O)(=O)Nc2nccs2)cc1 (stereo not given) 3.41%
COc1cc(/C=N/Nc2ccccc2)ccc1O 13%
COc1ccc(/C=N/Nc2cc(=O)n(C)c(=O)n2C)cc1OC 1.57%
COc1cc(C=NCc2ccccc2)ccc1O 15.5%
COc1ccc(NS(=O)(=O)c2cccc(C(=O)NN=Cc3ccc(OC)c(O)c3)c2)cc1 22.5%
COc1ccc(/C=N/NC(=O)c2cc[n+]([O-])cc2)cc1 2.43%
COc1ccc(NS(=O)(=O)c2cccc(C(=O)N/N=C/c3ccc(O)cc3)c2)cc1 16.4%
Cn1c(N/N=C\c2cccc(O)c2)cc(=O)n(C)c1=O 11.6%
COc1ccc(/C=N/NC(=O)c2cc[n+]([O-])cc2)cc1OC 1.48%
Cc1ccc(C(=O)N2CCN(S(=O)(=O)c3ccc(C)c([N+](=O)[O-])c3)C2)cc1 6.42%
O=S(=O)(c1ccc(-c2csc(=Nc3ccccc3)n2CCCN2CCOCC2)cc1)N1CCOCC1 3.34%
CCCCCCCNC(=O)C1(CC2CC(c3ccc(Cl)cc3)=NO2)CCN(C(=O)Cc2ccc(F)cc2)CC1 (stereo not given) 4.28%
Fc1ccc(CN2CCCN(Cc3nc(-c4ccc5c(c4)OCO5)no3)CC2)cc1 7.98%
CCCC(=O)Nc1ccc(C(=O)COC(=O)C2CC2)cc1 6.42%
Cc1cc(C)c(C(=O)N2CCCC(CNC(=O)C3(c4ccc(Cl)cc4)CC3)C2)c(=O)[nH]1 (stereo not given) 6.3%
CNC(=O)c1ccc(CN(C)C(=O)c2cccc(S(=O)(=O)N3CCc4ccccc4C3)c2)cc1 15.5%
COc1ccc(/C=N\NC(=O)c2cc(O)c(O)c(O)c2)cc1CN1CCN(c2ccc(F)cc2)CC1 -36.7%
COc1ccc(/C=N/NC(=O)c2cc3cc(OC)c(OC)cc3[nH]2)cc1 10.7%
COc1cc(C(=O)N/N=C/c2ccc3c(c2)c2ccccc2n3C)ccc1O 22.2%
O=C(N/N=C/c1ccncc1)c1ccc(-n2cccc2)cc1 -9.21%
O=C(N/N=C/c1ccc(F)cc1)c1cc[n+]([O-])cc1 2.39%
COc1cc(/C=N/NC(=O)c2cc[n+]([O-])cc2)cc(OC)c1OC 7.29%
COc1ccc(/C=N/NC(=O)c2ccc(C)cc2)cc1CN1CCN(c2ccc(F)cc2)CC1 11.1%
COc1ccc2[nH]c(C(=O)N/N=C/c3ccc(OC)c(O)c3)cc2c1 26.2%
Cc1onc(-c2c(Cl)cccc2Cl)c1C(=O)N(C)Cc1ccccc1 12.4%
CC(=O)N1CCN(c2ccc(NC(=O)c3ccco3)cc2Cl)CC1 8.65%
Cc1sc2nc(SCC(=O)N3CCN(CCO)CC3)n(-c3ccccc3)c(=O)c2c1C 6.94%
CCC(Oc1cc(Cl)ccc1Cl)C(=O)NN1C(=O)C2C3CCC(C3=C(C)C)C2C1=O (stereo not given) 4.3%
CCCCCCN1C[C@H](n2cc(COC(=O)c3ccccc3)nn2)[C@@H](O)C[C@@H]1c1ccc(C)cc1 2.5%
O=C(Nc1ccc(Cl)cc1)N[C@@H]1c2c(ccc3ccccc23)OC[C@@H]1CO -2.15%
COC(=O)c1c(-c2ccccc2)csc1NC1=NS(=O)(=O)c2ccccc21 -0.52%
COc1ccccc1/C=N/NC(=O)c1cccc(NC(=O)c2ccccc2C)c1 6.03%
COc1ccc(/C=N/NC(=O)c2[nH]nc3c2CCc2ccccc2-3)cc1OC 11.3%
COc1ccc(/C=N/NC(=O)C(=O)Nc2ccccn2)cc1OC 13.3%
C=CCOc1ccc(/C=N/NC(=O)C(=O)Nc2ccccn2)cc1OC -2.52%
COc1ccc(OC)c(/C=N/NC(=O)c2[nH]nc3c2CCc2ccccc2-3)c1 -0.52%
COc1cc(/C=N/NC(=O)c2cccc(NC(=O)c3ccccc3Cl)c2)ccc1O 28.3%
COc1cc(OC)c(OC)cc1/C=N/NC(=O)c1ccc(CSc2nc(C)cc(C)n2)cc1 8.78%
COc1ccc(/C=N/NC(=O)c2ccc(CSc3nc(C)cc(C)n3)cc2)c(OC)c1OC 5.29%
C[C@@H]1CN([C@@H](C)CO)C(=O)CCCn2cc(nn2)CO[C@H]1CN(C)S(=O)(=O)c1ccc(Oc2ccccc2)nc1 15.5%
C[C@@]12C(=O)Nc3cc(Cl)ccc3C(=O)N1[C@H]1c3cc(Br)ccc3OC[C@@H]1[C@@H]2c1ccccc1 11.9%
